Source: PubChem BioAssay (NCI)
This is part of a sample that, as a whole, favours compounds with a hit. Of some 79,000 tested, about 15% had one in any assay. Calls of active or inactive are those of the source. Cut-off read from the data, not from the text of the source: active = growth inhibition above about 70%; inactive = the rest.

Assays:
[1] = NCI Yeast Anticancer Drug Screen. Data for the rad50 strain (AID 155);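 note: 0% = growth of vehicle-only cultures of the same strain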; settings: S. cerevisiae rad50 strain growth inhibition; at 50.0 µM; active compounds read high
Outline: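 Relative growth inhibition (compound vs vehicle) was measured in yeast with a defined repair-gene alteration.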

[2] = NCI Yeast Anticancer Drug Screen. Data for the mec2-1 strain (AID 157); settings: S. cerevisiae mec2-1 strain, at 50.0 µM, active compounds read high
Outline: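 mec2-1 yeast strain, carrying an alteration in DNA damage repair or cell cycle control, was exposed to compounds; growth inhibition was measured relative to vehicle-treated controls.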

[3] = NCI Yeast Anticancer Drug Screen. Data for the sgs1 mgt1 strain (AID 161);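 note: 0% = growth of cultures given vehicle only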; settings: S. cerevisiae sgs1 mgt1 strain, at 50.0 µM, active compounds read high
Outline: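 Compounds are added to genetically altered yeast, and growth is compared with cultures given vehicle alone to give percent inhibition.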

[4] = NCI Yeast Anticancer Drug Screen. Data for the cln2 rad14 strain (AID 165);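 note: 0% = growth equal to vehicle treated cultures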; settings: S. cerevisiae cln2 rad14 strain, at 50.0 µM, active compounds read high
Outline: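 Yeast carrying cln2 and rad14 alterations (cell cycle control and DNA damage repair) were exposed to compounds. Growth inhibition was measured against vehicle-treated controls.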

[5] = NCI Yeast Anticancer Drug Screen. Data for the bub3 strain (AID 167); settings: S. cerevisiae bub3 mutant strain, at 50.0 µM, active compounds read high
Outline: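 Screening used yeast with an engineered genetic alteration affecting cell cycle control. Compound-exposed cultures were compared with vehicle cultures, and reduced growth was taken as inhibition.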

[6] = NCI Yeast Anticancer Drug Screen. Data for the mlh1 rad18 strain (AID 175); settings: S. cerevisiae mlh1 rad18 strain growth inhibition; at 50.0 µM; active compounds read high
Outline: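 Growth inhibition of the yeast strain was measured after compound exposure and expressed relative to vehicle-treated controls. The strain carries defined defects in DNA damage repair.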

Measured: growth inhibition

CCCCCCCCCCCCC(F)C(=O)OCC1OC(n2cc(C)c(=O)[nH]c2=O)CC1N=[N+]=[N-] (stereo not drawn)
inactive: [1] 3.25% | [2] -15.7% | [3] 36.4% | [4] -14.8% | [5] 10.7% | [6] 14.8%

CSc1ccc(NC(=O)Nc2cc(C)ccn2)cc1
inactive: [1] 5.8% | [2] -11.1% | [3] -45.7% | [4] -37.8% | [5] -61% | [6] 10.6%

OCC(O)C(O)C(O)C(O)/C=N\Nc1ccccc1 (stereo not drawn)
inactive: [1] 43.3% | [2] 67% | [3] 62.8% | [4] 34.1%
active: [5] 81% | [6] 89.1%
